PubChem BioAssay (NCI)
About 83,000 compounds went through this panel and 20% of them were active in at least one assay; those are over-represented in the sample as a whole.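 Percent growth is the endpoint: 0 to 100 indicates growth inhibition (40 means 60% inhibition), 0 means no net growth, and negative values indicate cell death.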 Values without a mark were called inactive. Activity calls are given as the source filed them. Rule for the calls: active = growth percent below 10; inactive = the rest.

Columns and labels:
Test in all cases: NCI-60 one-dose screen, 48 h (100 = growth as untreated, 0 = no growth, -100 = all killed)
[1] = tested on: SK-MEL-2 melanoma; conditions: 10 µM
[2] = tested on: SN12C renal; conditions: 10 µM
[3] = tested on: UO-31 renal; conditions: 10 µM
[4] = tested on: TK-10 renal; conditions: 10 µM unless noted
[5] = tested on: ACHN renal; conditions: 10 µM
[6] = tested on: CAKI-1 renal; conditions: 10 µM
[7] = tested on: A498 renal; conditions: 10 µM
[8] = tested on: CCRF-CEM leukemia; conditions: 10 µM
[9] = tested on: MOLT-4 leukemia; conditions: 10 µM
[10] = tested on: SR leukemia; conditions: 10 µM
[11] = tested on: RPMI-8226 leukemia; conditions: 10 µM
[12] = tested on: OVCAR-5 ovarian; conditions: 10 µM
[13] = tested on: OVCAR-4 ovarian; conditions: 10 µM
[14] = tested on: SK-OV-3 ovarian; conditions: 10 µM
[15] = tested on: OVCAR-3 ovarian; conditions: 10 µM
[16] = tested on: NCI/ADR-RES ovarian; conditions: 10 µM
[17] = tested on: IGROV1 ovarian; conditions: 10 µM
[18] = tested on: HS 578T breast; conditions: 10 µM
[19] = tested on: OVCAR-8 ovarian; conditions: 10 µM

SMILES | growth [1] | growth [2] | growth [3] | growth [4] | growth [5] | growth [6] | growth [7] | growth [8] | growth [9] | growth [10] | growth [11] | growth [12] | growth [13] | growth [14] | growth [15] | growth [16] | growth [17] | growth [18] | growth [19]
C=CCCCCCCCCCOC(C)=O | 98.5% | 98.8% | 92.4% | 91.5% | 110% | 104% | 111% | 101% | 103% | 91.4% | 101% | 103% | 103% | 104% | 103% | 107% |  |  | 
CCCCCCCCCCC(C)Br (stereo unspecified) | 104% | 103% | 91.9% | 107% | 102% | 98.6% | 108% | 95.3% | 95.3% | 93.8% | 101% | 104% | 109% | 98.3% | 108% | 105% | 106% | 116% | 
CCN1C(=O)/C(=C/C=C/N(C)c2ccccc2)SC1=S | 82.5% | 94.4% | 94.2% | 85.6% | 75.7% |  | 92.8% | 92% | 89% | 73.4% | 86.8% | 102% |  | 41.3% | 81.4% | 81.5% |  | 58.6% | 69.2%
CC[N+](C)(CC)CCO | 109% | 98% | 92% | 95.3% | 106% | 94% | 109% |  | 101% | 104% | 102% |  |  | 103% | 108% | 105% | 104% | 107% | 94.3%
O=C(O)CSCSCC(=O)O | 94.8% | 104% | 92.3% | 93.6% | 101% | 96.9% | 80.4% |  | 101% |  | 97.3% |  |  | 93.6% | 104% | 109% | 107% | 114% | 101%
Sc1ccc(Nc2c3ccccc3nc3ccccc23)cc1 | 40.7% | 95.6% | 82.4% | 104% | 97% | 92.2% |  | 97.1% | 94.1% | 80.5% | 44.2% | 99.2% | 95.6% | 79.2% | 100% | 51.3% | 89.3% | 112% | 106%
Cc1ccc(S(=O)(=O)O)c(C)c1 | 112% | 103% | 73.6% | 101% | 103% | 96.3% | 94.1% | 100% | 98.6% | 95.2% |  | 104% | 86.5% | 95.7% | 110% | 104% | 103% | 93.8% | 105%
N#CCCc1ccc(O)cc1 | 104% | 107% | 90.5% | 113% | 99.9% | 95.4% | 104% |  | 98.5% | 94.6% | 102% | 95.6% | 111% | 106% | 110% | 116% | 116% | 102% | 93.9%
O=C(O)/C=C/c1ccc2c(c1)CCC2 | 110% | 95.4% | 99.7% | 107% | 107% | 94.5% | 111% | 83.5% | 97.1% | 80.2% | 99.2% | 97.8% |  | 99.6% | 117% | 109% | 118% |  | 99.8%
C#CC(C(C)C)N(CCO)CCCC (stereo unspecified) | 111% | 102% | 96.8% | 107% | 100% |  | 88.8% | 95.6% | 107% | 101% | 101% | 92.4% |  | 106% | 111% | 110% | 115% | 102% | 
COc1cccc(/C=N/NC(=S)NC2CC3CCC2C3)c1O (stereo unspecified) | 69% | 57.9% | 21.8% | 88.3% | 32.1% | 38.2% | 51.9% | 29.1% |  | 3.68% (active) | 46.8% |  | 19.2% | 46.2% | 6.8% (active) | 15.4% | 67% |  | 40.5%
COCCCNC(=O)c1nnn2c1nc(N)c1cc(Cl)ccc12 | 74.2% | 101% | 71.7% | 105% | 104% | 80.6% | 96.4% |  | 79.6% |  | 96.9% | 109% | 90.7% | 79.2% | 81.1% | 93.9% | 78.6% | 90.4% | 103%
CCO/C=C1\SC(=S)N(c2cccc(C)c2)C1=O | 110% | 106% | 79.3% | 98.9% | 106% | 101% | 113% |  | 95.7% | 87.9% | 92.4% | 106% | 100% | 88.7% | 104% | 109% | 107% | 103% | 101%
Cc1c(O)cnc2nn(-c3ccccc3)c(=N)n12 | 94.7% | 97.7% | 94.5% | 109% | 96.7% | 102% | 106% |  | 104% |  | 113% | 106% | 95.8% | 108% | 113% | 108% | 113% | 127% | 103%
O=C(O)COCC(=O)O | 107% | 102% | 91.4% | 124% | 103% | 97.5% | 110% | 101% |  | 95.3% |  | 107% | 88.6% | 111% | 103% | 106% | 105% | 117% | 98.2%
CCCC(C)OCC(=O)O (stereo unspecified) | 104% | 103% | 86.6% | 119% | 102% | 97.5% | 103% | 101% | 95% | 94.5% |  | 108% | 84.8% | 113% | 108% | 107% | 105% | 117% | 97.2%
COc1cc(CCN=Cc2ccccc2O)c([N+](=O)[O-])cc1OC | 102% | 103% | 79.3% | 96.9% | 96.7% | 86.6% | 119% |  | 96.1% |  | 105% | 101% | 120% | 108% | 101% | 103% | 96.5% | 114% | 107%
Cc1ccc(CCCC(=O)O)c(C)c1 | 91.1% | 97.9% | 90.9% | 95% | 98.3% | 99.7% | 101% |  | 98.7% | 96.7% | 97.8% | 94.5% | 97.6% | 97.7% | 108% | 107% | 108% | 108% | 97.4%
